Results filed as inconclusive are left out. Calls of active or inactive are those of the source. The call rests on the fitted dose curve; in most records, active means well fitted inhibition curve with a large enough effect; inconclusive means small, poorly fitted or top-dose-only effect; inactive means no such curve, though single readings can be large or run the other way.
The compounds below were run against Cytochrome P450 3A4 (Homo sapiens) (UniProt P08684) (assay: qHTS Assay for Inhibitors and Substrates of Cytochrome P450 3A4 (AID 884; further: nearly all actives have a fitted effect of over 50% in size)). Conditions: recombinant CYP3A4, Luciferin-PPXE luminescence; series mostly up to 57.1 µM; activity change, negative = inhibition: at the top concentration.
Sequence of Cytochrome P450 3A4 (Homo sapiens) (P08684 whole entry, looked up): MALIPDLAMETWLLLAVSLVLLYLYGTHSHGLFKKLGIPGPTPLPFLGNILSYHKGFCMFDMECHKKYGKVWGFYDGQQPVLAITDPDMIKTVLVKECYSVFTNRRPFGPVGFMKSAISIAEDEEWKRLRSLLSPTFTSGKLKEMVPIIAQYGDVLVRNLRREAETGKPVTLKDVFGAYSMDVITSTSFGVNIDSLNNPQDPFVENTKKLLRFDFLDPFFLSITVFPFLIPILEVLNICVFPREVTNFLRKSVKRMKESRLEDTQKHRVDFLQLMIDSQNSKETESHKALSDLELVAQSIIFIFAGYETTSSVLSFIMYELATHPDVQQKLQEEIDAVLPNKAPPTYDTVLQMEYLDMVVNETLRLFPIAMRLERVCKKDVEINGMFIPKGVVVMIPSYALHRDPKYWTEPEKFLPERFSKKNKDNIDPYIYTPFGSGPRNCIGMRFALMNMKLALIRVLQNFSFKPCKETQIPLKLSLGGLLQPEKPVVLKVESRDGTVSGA
Procedure, shortened: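 20 nM human CYP3A4 with 25 uM Luciferin-PPXE (at KM) in 200 mM KPO4, preincubated 10 min with compound; NADPH regeneration started a 60 min RT reaction. Luciferin detected by luminescence, normalized to 57 uM ketoconazole as full inhibition.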
With `CCCC[C@@H]1C[C@H]1C(NC(=O)c1cccs1)c1ccccc1C(F)(F)F` (stereo partly drawn) the Potency was 3160 nM (active).
`CCCC[C@H]1C[C@@H]1[C@@H]1N(P(=O)(c2ccccc2)c2ccccc2)[C@](CO)(c2ccccc2)CC12CC2` was tested, and the Potency was 2000 nM (active).
`COc1cc2nc3c(c([Si](C)(C)C(C)(C)C)c2cc1OC)Cn1c-3cccc1=O` was tested, and the Potency was 3980 nM (active).
With `CCCC[C@@H]1C[C@H]1C(NC(=O)c1ccccc1)c1ccc(Cl)cc1` (stereo partly drawn) the Potency was 3980 nM (active).
For `CCC/C=C(\CCC)C(NP(=O)(c1ccccc1)c1ccccc1)c1ccc(C(F)(F)F)cc1` (stereo not drawn), the “activity change, negative = inhibition” value was -84.7% (inactive).
For `COc1ccc2nc3c(cc2c1)Cc1ccccc1-3`, the Potency was 6310 nM (active).
For `CCC[C@@H]1C[C@@]1(CCC)C(NS(=O)(=O)c1cccc2cccnc12)c1ccc(Cl)cc1` (stereo partly drawn), the Potency was 794 nM (active).
For `COC(=O)[C@@]1(Cc2ccc(OC)cc2)[C@@H]2[C@@H](CC(=O)[C@H]2CC(=O)C(=O)N2CCCC2)CN1C(=O)c1ccccc1`, the Potency was 794 nM (active).
With `c1ccc2c(c1)Cc1cc3cc4c(cc3nc1-2)OCO4` the Potency was 1000 nM (active).
`COC(=O)c1ccc(C23CC2(C(NP(=O)(c2ccccc2)c2ccccc2)c2ccccc2)C3)cc1` (stereo not drawn) was tested, and the Potency was 3160 nM (active).
In the case of `CCC/C=C(\CCC)C(NS(=O)(=O)c1cccc2cccnc12)c1ccc(C(=O)OC)cc1` (stereo not drawn), the Potency was 5010 nM (active).
With `COc1ccc2nc3c(c([Si](C)(C)C(C)(C)C)c2c1)Cn1c-3cccc1=O` the Potency was 1580 nM (active).
In the case of `COC(=O)[C@@]1(Cc2ccc(F)cc2)[C@H]2c3cc(C(=O)N4CCCC4)n(CCc4ccc(OC)c(Br)c4)c3C[C@H]2CN1C(=O)c1ccccc1`, the Potency was 2510 nM (active).

— PubChem BioAssay (NCATS)
On the % scale 0 is the no-effect control and ±100 the full control effect; potency means the concentration at half of the fitted maximal effect.
